# Data: PubChem BioAssay (NCATS)
# Several values for one entry are separate records, joined by “and”; a condition that tells them apart may be missing. Identical values can stand only once. Results filed as inconclusive are left out. Unmarked numbers belong to inactive results. Activity calls are given as the source filed them. Calls come from the whole dose curve; as a rule, active = well fitted curve in the direction sought with a large enough effect; inconclusive = small, poorly fitted or top-dose-only effect, or another doubt; inactive = no such curve, though single readings can be large; an effect the other way counts as inactive or inconclusive.
# Tests used:
# [1] = qHTS Assay for Identifying Gametocytocidal Compounds (AID 743244);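 note: actives lower the fluorescent signal which means gametocytes are killed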; settings: P. falciparum 3D7 stage III-V gametocytes, alamarBlue, 72 h; max response: stronger effect = lower value
# Outline: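 Late gametocytes (III–V), P. falciparum 3D7; 72 h drug, then 24 h alamarBlue; resazurin reduction read by fluorescence.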
# [2] = qHTS assay for cell viability of HEK293 cells (AID 743288); settings: ATP luminescence (CellTiter-Glo), 18 h; max response: stronger effect = lower value; note: nearly all actives have a fitted effect of over 50% in size; note: potency is the fitted concentration of half-maximal effect
# Outline: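 Parental HEK293 cells were seeded at 2,000 cells/well, rested at least 5 h at 37 C, then exposed to compounds in DMSO for 18 h at 37 C. Viability was read as ATP-dependent luciferase luminescence after 30 min at room temperature.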
# [3] = qHTS assay for cell viability of the p53RE-bla HCT-116 cell line (AID 743292); note: nearly all actives have a fitted effect of over 55% in size
# Outline: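 Readout: CellTiter-Glo luminescence after 30 min RT. Treatment: compounds in DMSO, 16 h, 37 C. Cells: CellSensor p53RE-bla HCT-116, 4,000/well, preincubated 5 h.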
# % is set by controls: 0 for no effect and ±100 for the full control effect.
Compound,max response [1],max response [2],outcome [3],Potency [2]
CC(C)(C)CC(C)(C)c1cc(Cc2cc(C(C)(C)CC(C)(C)C)cc(-n3nc4ccccc4n3)c2O)c(O)c(-n2nc3ccccc3n2)c1,-7%,,,
OB(O)O,7.6%,-3.91% and 5.45%,inactive,
C=C(C)C1CC=C(C)CC1 (stereo not drawn),0.817%,-3.42% and -10.2%,inactive,
CN(C)CCCSc1ccccc1NC(=O)/C=C/c1ccccc1,-4.09%,,,
Nc1nccs1,1.76%,-5.55%,inactive,
CCCCO,4.7%,11.1% and -7.83%,inactive,
CCCCCCCCCCCCCCCCCC(=O)OC[C@@H](O)[C@H]1OC[C@H](O)[C@H]1O,-8.87%,-11.8%,inactive,
CC(C)c1nc(N(C)S(C)(=O)=O)nc(-c2ccc(F)cc2)c1/C=C/C(O)CC(O)CC(=O)O (stereo not drawn),12%,,,
C[C@H]1O[C@@H](O[C@H]2[C@@H](O)C[C@H](O[C@H]3[C@@H](O)C[C@H](O[C@H]4CC[C@@]5(C)[C@H](CC[C@@H]6[C@@H]5C[C@@H](O)[C@]5(C)[C@@H](C7=CC(=O)OC7)CC[C@]65O)C4)O[C@@H]3C)O[C@@H]2C)C[C@H](O)[C@@H]1O,-13.6%,,,126 nM (active) and 50.1 nM (active)
CC(C)[C@@H]1CC[C@@H](C)C[C@H]1O,20.4%,-12.7%,inactive,
Oc1cccc(O)c1O,-2.15%,-17.5%,inactive,
N=C(N)n1cccn1,13.6%,,,
CC(C)CCCCCCc1ccc(O)cc1,9.95%,-15.7%,inactive,
Cc1ncc[nH]1,20%,-10.6%,inactive,
CO/N=C(\C(=O)N[C@@H]1C(=O)N2C(C(=O)O)=C(CSc3nnnn3C)CS[C@H]12)c1csc(N)n1,2.87%,,,
CC(O)CN(C)C (stereo not drawn),-6.61%,,,
O=C(O)COc1ccccc1/C=N/NC(=O)c1ccncc1,1.32%,,,
CC(C)CN(C[C@@H](OP(=O)(O)O)[C@H](Cc1ccccc1)NC(=O)O[C@H]1CCOC1)S(=O)(=O)c1ccc(N)cc1,-7.76%,,,
OC/C=C/c1ccccc1,2.6%,,,
CC(C)CCC[C@@H](C)[C@H]1CC[C@H]2[C@@H]3CC=C4C[C@@H](O)CC[C@]4(C)[C@H]3CC[C@]12C,-0.629%,-8.56%,inactive,

Compound,max response [1],max response [2],outcome [3],Potency [2]
Cc1ccc(S(=O)(=O)O)cc1C,1.6%,0.0836%,inactive,
CN1CCN(C(c2ccccc2)c2ccc(Cl)cc2)CC1 (stereo not drawn),1.98%,,,
Oc1ccc(/C=C/c2cc(O)cc(O)c2)cc1,-0.421% and 10.7%,-22.7% and -15%,inactive,
Nc1nc(NC2CC2)c2ncn([C@@H]3C=C[C@@H](CO)C3)c2n1,15.8%,,,
O=C(OCc1ccccc1)c1ccc(O)cc1,1.16%,-7.01%,inactive,
CC(C)O,0.211%,-16.4%,inactive,
OCCOCCOCCO,-2.42%,-2.87% and -1.37%,inactive,
N[C@@H](Cc1cc(I)c(Oc2ccc(O)c(I)c2)c(I)c1)C(=O)O,3.17%,-8.83%,inactive,
Nc1ccc(N=Nc2ccccc2)c(N)n1,-8.48%,-23.5% and -25.3%,inactive,
CC/C=C\C/C=C\C/C=C\CCCCCCCC(=O)O,13.1%,-4.87%,inactive,
O=C(O)CCC(=O)c1ccc(-c2ccccc2)cc1,1.84%,,,
O=C(O)c1ccc(NC2OC[C@@H](O)[C@H](O)[C@H]2O)cc1 (stereo partly drawn),-2.1%,,,
ClC(Cl)Cl,9.6%,-2%,inactive,
NC(N)=O,2.55%,0.964%,inactive,
OCC(O)CO,9.54%,1.91% and -2.54%,inactive,
C=CC(C)(O)CC/C=C(\C)CCC=C(C)C (stereo not drawn),-0.0803%,-7.81%,inactive,
O=C(O)c1ccc(NC(=O)[C@H](Cc2ccc(O)cc2)NC(=O)c2ccccc2)cc1,0.0398%,,,
NCCO/C=C/[C@H](N)C(=O)O,-0.535%,-5.56%,inactive,
OCl,13.5%,-19.9%,inactive,
